Assay outcomes as filed in PubChem.
MCF10A rereplic – A quantitative high throughput screen for small molecules that induce DNA re-replication in MCF 10a normal breast cells; AID 624296, 2012; MCF 10A DNA re-replication, Hoechst nuclear intensity, 48 h; Potency, µM (top dose mostly 46.1 µM), for the others: at the highest dose activity, positive = re-replication, actives largely listed as activators; hit rate 2.9% among 350,000; note: potency is the fitted concentration of half-maximal effect; % of control where 0% means no effect; nearly all actives have a fitted effect of over 50% in size
VP16 counter – VP16 counterscreen qHTS for inhibitors of ROR gamma transcriptional activity; Drosophila S2 Gal4-VP16 UAS-luciferase, luminescence, 20 h; Potency, µM (highest dose often 53.6 µM), for inactives: at the highest dose activity, negative = inhibition, usual class: inhibitors; hit rate 3.5% among 310,000; AID 2546, 2010;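 note: Gal4-VP16 expression switched on by copper sulfate through the metallothionein promoter; potency is the fitted concentration of half-maximal effect; % is set by controls: 0 for no effect and ±100 for the full control effect; nearly all actives have a fitted effect of over 50% in size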
RORg inh – qHTS for inhibitors of ROR gamma transcriptional activity; Nuclear receptor ROR-gamma (Mus musculus), P51450; Drosophila S2 Gal4-RORgamma UAS-luciferase reporter, 20 h; Potency, µM (titrated, usually from 53.6 µM), without a hit: at the highest dose activity change, negative = inhibition, hits mostly inhibitors; hit rate 5.4% among 310,000; note: potency is the fitted concentration of half-maximal effect; % is set by controls: 0 for no effect and ±100 for the full control effect; nearly all actives have a fitted effect of over 60% in size
Target sequence (P51450 whole entry, looked up, the tested form may be a part): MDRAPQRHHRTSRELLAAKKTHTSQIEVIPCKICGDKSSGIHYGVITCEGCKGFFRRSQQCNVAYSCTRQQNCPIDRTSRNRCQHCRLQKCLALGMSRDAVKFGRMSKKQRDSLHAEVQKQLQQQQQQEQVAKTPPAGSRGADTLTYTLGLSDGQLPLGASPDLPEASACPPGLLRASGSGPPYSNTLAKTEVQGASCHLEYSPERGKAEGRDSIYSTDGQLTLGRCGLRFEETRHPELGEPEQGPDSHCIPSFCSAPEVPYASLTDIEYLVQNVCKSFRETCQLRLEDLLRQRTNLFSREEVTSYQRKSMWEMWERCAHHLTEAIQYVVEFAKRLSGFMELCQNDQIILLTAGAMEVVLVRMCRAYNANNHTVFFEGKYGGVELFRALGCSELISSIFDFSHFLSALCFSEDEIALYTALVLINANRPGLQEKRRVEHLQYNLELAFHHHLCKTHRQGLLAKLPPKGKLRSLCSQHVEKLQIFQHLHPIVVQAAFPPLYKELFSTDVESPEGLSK
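Read-out: Photinus luciferase luminescence; inhibitors lower reporter signal. Insect Schneider cells with Gal4-ROR gamma fusion under metallothionein promoter, UAS reporter; 700 uM final copper sulfate induction, 20 hr, ambient temperature.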
SW480 rereplic – A quantitative high throughput screen for small molecules that induce DNA re-replication in SW480 colon adenocarcinoma cells; Potency, µM (titrated, usually from 46.1 µM), for inactives: at the top dose re-replication activation, most hits filed as activators; hit rate 1.8% among 340,000; SW480 DNA re-replication, Hoechst DNA content imaging, 48 h; note: potency is the fitted concentration of half-maximal effect; % of control where 0% means no effect; nearly all actives have a fitted effect of over 55% in size
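Treated cells incubate 48 hr (37 C, 5% CO2), are stained 40 min with Hoechst, and nuclear fluorescence is enumerated; a rise in nuclei with high DNA signal marks re-replication.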
IL-1B inflam inh – qHTS for Inhibitors of Inflammasome Signaling: IL-1-beta AlphaLISA Primary Screen. THP-1 LPS/ATP IL-1B secretion, AlphaLISA, 16 h; active compounds read low. activity change, % at 57.5 µM. hit rate 4.7% among 360,000. AID 743279, 2014; in the data active = activity change below about -50%; inconclusive = mostly about -30% to -49%; note: % is set by controls: 0 for no effect and ±100 for the full control effect
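Secreted IL-1B measured by AlphaLISA bead assay after 16 h compound exposure of THP-1 cells; compounds (final up to 57.5 uM) added 1 h before LPS (250 ng/mL) and ATP (1.25 mM) stimulation; lower signal means less secretion.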
An asterisk follows results filed as active; u = inconclusive; x = not tested or not shown; [ ] = remark or other dose. In the library only some 11% were active in any assay of this set; here they are far more common. Unless noted, calls come from the whole dose curve; as a rule, active = well fitted curve in the direction sought with a large enough effect; inconclusive = small, poorly fitted or top-dose-only effect, or another doubt; inactive = no such curve, though single readings can be large; an effect the other way counts as inactive or inconclusive.

SMILES | MCF10A rereplic | VP16 counter | RORg inh | SW480 rereplic | IL-1B inflam inh
COc1ccc2cc(C(N)=O)c(=Nc3ccccc3)oc2c1 | -7.5% | -3.8% | 15.9% | -8.1% | -24.4
COc1cc(CN2C[C@@H](CO)O[C@@H](n3cnc4c(NC(C)C)ncnc43)C2)cc(OC)c1OC | x | x | x | x | -4.0
CC1CCN(C(=O)c2ccc(SCc3ccccc3F)c([N+](=O)[O-])c2)CC1 | -2.1% | -0.8% | 19.3% | 8.7% | -60.4*
O=S(=O)(Nc1nc2ccccc2nc1N1CCN(CCO)CC1)c1cc(F)ccc1F | 2.4% | x | x | -12.7% | 12.9
CCn1c(SCC(=O)Nc2ccc(C(C)=O)cc2)nc2nc3c(cc2c1=O)CCCC3 | u | u | u | 1.9% | -54.6*
Nc1ccn(Cc2cccc(F)c2)n1 | 3.5% | -0.9% | 6.8% | -2.5% | 9.8
COc1ccccc1Cn1c(C(C)C)nc2ccccc21 | u | -14.8% | 7.94µM* | -9.4% | 1.6
C/C(=N\NC(=O)c1ccc(O)cc1)c1cccc(NC(=O)c2ccc(Cl)cc2)c1 | 11.7% | x | x | -138.9% | -96.5*
CCN(CC)CCNc1cccc2sc3ccccc3c(=O)c12 | x | x | x | x | 0.0
Cc1cccc(C)c1OCC(=O)OC/C(O)=C(\C#N)c1nc2ccccc2[nH]1 | 12.4% | 17.8µM* | 10µM* | u | -28.0
CC(C)C[C@@H](CC(=O)N[C@@H](CCC(=O)O)CC(=O)O)NC(=O)[C@@H]1CCCC[C@H]1NC(=O)C[C@@H](NC(=O)C[C@H](Cc1ccccc1)NC(=O)[C@@H]1CCCC[C@H]1N)C(C)C | x | 8.0% | 2.6% | x | x
CCCCNC(=S)Nc1cc([N+](=O)[O-])ccc1C | -3.6% | u | 11.2µM* | -3.3% | -4.9
COc1ccc2oc(=O)c(C(=O)Nc3ccccc3O)cc2c1 | 2.6% | u | 8.91µM* | -1.9% | -9.1
COc1ccc2[nH]cc(CCNc3nc(-c4c(C)noc4C)nc4ccccc34)c2c1 | x | 7.2% | 17.0% | x | x
CC1CCc2sc(C(=O)Nc3ccc(C(N)=O)cc3)cc2C1 (stereo not given) | 1.8% | -10.6% | 8.2% | 4.7% | -70.3*
CCCC(=O)Nc1nc2ccc(S(=O)(=O)N3CCCCC3)cc2s1 | u | -1.9% | 22.8% | 3.66µM* | 29.8
Cc1cc(S(=O)(=O)N2CCCCC2)c(C)s1 | -4.2% | 4.2% | 14.4% | -3.6% | 22.7
Fc1cccc(NC(=S)NNc2ccccc2)c1 | u | 2.24µM* | 1.26µM* | u | 0.0
O=C(O)CCc1ncc(C(F)(F)F)cc1Cl | 3.9% | 12.3% | 25.9% | -5.3% | -0.7
Cc1ccc(Cc2c(-c3ccccc3)nc3c(Cl)cc(C(F)(F)F)cn23)cc1 | x | x | x | x | 36.9
N#C/C(=C\C1CC=CCC1)c1nc2ccccc2[nH]1 (stereo not given) | u | u | u | u | -51.7*
COc1cccc(-c2cc(C(=O)NCCCN3CCOCC3)no2)c1 | 5.4% | -7.3% | -29.3% | -1.4% | 3.7
O=C(N/N=C/c1ccnc2ccccc12)c1ccccc1O | 0.1% | -12.0% | -41.1% | 23.6% | -19.6
Cc1ccc2cc(C#N)c(N3CCCC3)nc2c1C | u | 12.1% | -19.7% | 11.2µM* | 14.7
Cc1cc(NC(=O)CCN2CCN(C/C=C/c3ccccc3)CC2)ccc1Br | u | -12.5% | 20.4% | u | -81.6*
SMILES | MCF10A rereplic | VP16 counter | RORg inh | SW480 rereplic | IL-1B inflam inh
O=C(N/N=C/c1cc([N+](=O)[O-])ccc1O)C1CC1 | u | 7.94µM* | 1.78µM* | -3.1% | 72.3
Cc1c2ccccc2nc2c(F)c(NCCO)c(F)c(F)c12 | u | -18.1% | -25.8% | u | -86.6*
CNc1cnc(-c2ccsc2)cn1 | x | x | x | x | -4.0
COc1ccc(/C=C2\COc3ccccc3C2=O)cc1OC | u | u | u | u | -98.5*
Cc1ccccc1-c1nn(-c2ccc(F)cc2F)cc1CNCC(C)O (stereo not given) | 0.8% | 0.8% | 1.7% | -2.4% | -19.1
COc1ccc(C(=O)N/N=C/c2ccc(SC)cc2)cc1 | 6.3% | 0.0% | u | 5.17µM* | -7.5
COc1cc(CNC[C@H]2O[C@@H](n3cc(C)c(=O)[nH]c3=O)C[C@@H]2O)ccc1OCc1cccc(Cl)c1 | x | x | x | x | -24.5
N#C/C(=C(/O)COC(=O)c1ccc(O)cc1)c1nc2ccccc2[nH]1 | 6.4% | 2.4% | 11.6% | 7.5% | 24.6
COC(=O)[C@@]1(Cc2ccccc2)[C@H]2c3cc(C(=O)N(C)C)n(Cc4cc(C)n(C)n4)c3C[C@H]2CN1C(=O)c1ccccc1 | x | -8.6% | 10.6% | x | x
O=C(C[C@H]1CC[C@@H]2[C@H](COC[C@H](O)CN2Cc2cccc(C(F)(F)F)c2)O1)NCCc1ccccc1 | x | x | x | x | -16.2
Cc1ccc(OC(=O)N(C)C[C@@H]2OCc3cn(nn3)CCCC(=O)N([C@@H](C)CO)C[C@H]2C)cc1 | x | x | x | x | -22.3
CCC[C@@H](O)c1cc2cc(OC)c(OC)cc2c(=O)o1 | 3.0% | x | x | -2.9% | -14.0
COC(=O)c1ccc(N2CCCCC2)c(NS(=O)(=O)c2ccc(C)cc2)c1 | -4.1% | -0.3% | 6.9% | -1.3% | -2.1
Cc1ncc([N+](=O)[O-])n1CC(=O)Nc1cc(Cl)ccc1Cl | 1.8% | -14.8% | 0.2% | 0.8% | 14.1
CC(C)=NO[C@@H](C)c1cn([C@@H]2COC[C@@H]2O)nn1 | x | -5.7%[10 µM] | 0.6%[10 µM] | x | x
COc1cccc(N/C=C/C(=O)c2ccc(Br)cc2)c1 | 22.9% | x | x | 0.9% | -11.5
Cc1ccccc1Cn1c(C(C)O)nc2ccccc21 (stereo not given) | -1.4% | -2.1% | -11.1% | 2.2% | 1.7
COc1cccc(/C=N/NC(=O)c2cc(-c3ccccn3)nc3ccccc23)c1O | -2.7% | x | x | 1.64µM* | 87.2
O=C(/C=C/c1ccccc1)NC(NC(=S)Nc1ccc(C(=O)O)cc1)C(Cl)(Cl)Cl (stereo not given) | 1.2% | 3.2% | -1.0%[10 µM] | -1.1% | 13.8
CCC[C@H](NC(=O)[C@H](Cc1ccc(O[S+](=O)([O-])O)cc1)NC(=O)OC(C)(C)C)C(=O)NCC(=O)N[C@@H](Cc1c[nH]c2ccccc12)C(=O)N[C@@H](CCC)C(=O)N[C@@H](CC(=O)OCCc1ccccc1)C(=O)O | x | -8.7% | 2.3% | x | x
O=C(NC(c1ccc(-c2ccccc2)cc1)c1cnccn1)C1CCN(CCOc2ccc(F)cc2)CC1 (stereo not given) | x | x | x | x | -53.9*
COc1ccc(C(=O)/C=C\c2ccc(NC(=O)c3cccs3)cc2)cc1 | u | -5.1% | 6.6% | 18.4µM* | u
CC(C)(C)c1cc(NC(=O)C2(C)CCN2C(=O)c2ccccc2CCc2ccccc2)no1 (stereo not given) | x | x | x | x | 6.1
NC(=O)/C=C/C(=O)Nc1ccc(Cl)cc1 | 14.6µM* | u | 3.16µM* | 17.7% | -78.5*
